Experimental findings from PubChem BioAssay (Tox21) are described below.

Calls of active or inactive are those of the source. Unless noted, calls follow the shape of the dose curve; as a rule, active = well fitted curve in the direction sought with a large enough effect in the repeat runs; inconclusive = weak or mixed curves; inactive = no such curve, though single readings can be large; an effect the other way counts as inactive or inconclusive.

The nature of test [1]: qHTS assay to identify small molecule antagonists of the thyroid receptor (TR) signaling pathway - cell viability counter screen (AID 743064). Also: nearly all actives have a fitted effect of over 50% in size. Also: potency is read from the fitted curve at half-maximal effect. In a few lines: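 In rat pituitary GH3.TRE-Luc reporter cells co-exposed to compound and 1 nM T3 for 23.5 h, cytotoxicity was assessed with CellTiter-Fluor in the same wells, read by fluorescence.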
On the technique in general: Quantitative high-throughput screening tests each substance at several concentrations.

Test [2] in a line: qHTS assay to identify small molecule antagonists of the thyroid receptor (TR) signaling pathway (AID 743065). Also: nearly all actives have a fitted effect of over 55% in size. Also: potency is read from the fitted curve at half-maximal effect. The gist of the method: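 Antagonism measured as loss of luciferase signal in GH3 cells stably carrying a TRE-luciferase reporter, co-treated with compound and T3 (1 nM final) for 23.5 h at 37 C. Viability was read in the same well by CellTiter-Fluor.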
Test [3] in a line: qHTS assay to identify small molecule antagonists of the estrogen receptor alpha (ER-alpha) signaling pathway - cell viability counter screen (AID 743074; calls by dose curve;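 also: HEK293 cells carrying ER-alpha-UAS-bla reporter stimulated with 17beta-estradiol; nearly all actives have a fitted effect of over 45% in size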).
Test [4] deals with Estrogen receptor (Homo sapiens) (UniProt P03372). Briefly: qHTS assay to identify small molecule agonists of the estrogen receptor alpha (ER-alpha) signaling pathway (AID 743075; calls by dose curve).
Test [5] is described as follows: qHTS assay to identify small molecule antagonists of the estrogen receptor alpha (ER-alpha) signaling pathway using the BG1 cell line (AID 743080; calls by dose curve; also: nearly all actives have a fitted effect of over 25% in size; also: potency is read from the fitted curve at half-maximal effect). In a few lines:
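Antagonist mode: compounds in DMSO were pinned onto BG1-Luc-4E2 cells alongside 17beta-estradiol agonist, incubated 21.5 h, and ERE-driven luciferase measured with ONE-Glo. Cytotoxicity was multiplexed using CellTiter-Fluor fluorescence.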

Test [6] in a line: qHTS assay to identify small molecule antagonists of the estrogen receptor alpha (ER-alpha) signaling pathway using the BG1 cell line - cell viability counter screen (AID 743081).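 Also: compound given together with 17beta-estradiol as the ER stimulus; series mostly up to about 70 µM; nearly all actives have a fitted effect of over 45% in size.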
The next test addresses Aromatase (Homo sapiens) (UniProt P11511). Briefly: qHTS assay to identify aromatase inhibitors (AID 743083). Also: nearly all actives have a fitted effect of over 55% in size. Also: potency is read from the fitted curve at half-maximal effect.
In test [7] the test system is thyroid hormone receptor (rat, GH3 cells). The test can be described thus: qHTS assay to identify small molecule agonists of the thyroid receptor (TR) signaling pathway (AID 743066; calls by dose curve).
Test [8] addresses Estrogen receptor (Homo sapiens) (UniProt P03372). The test can be described thus: qHTS assay to identify small molecule antagonists of the estrogen receptor alpha (ER-alpha) signaling pathway (AID 743069; active = well fitted curve in the direction sought with a large enough effect in the signal ratio in the repeat runs, not every such curve was filed as active; inconclusive = weak or mixed curves, or effect the other way; inactive = no such curve, though single readings can be large or run the other way; the % refers to the signal ratio; also: potency is read from the fitted curve at half-maximal effect). In a few lines:
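Compound effects are measured against 17beta-estradiol stimulation in HEK293 cells with a UAS-controlled beta-lactamase reporter for ER-alpha. Exposure lasts 18 hr at 37C; LiveBLAzer B/G FRET substrate follows for 2 hr at room temperature.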

For test [9] the target is unchanged. Briefly: qHTS assay to identify small molecule agonists of the estrogen receptor alpha (ER-alpha) signaling pathway using the BG1 cell line (AID 743079). Also: nearly all actives have a fitted effect of over 20% in size. Also: potency is read from the fitted curve at half-maximal effect.

Estrogen receptor (Homo sapiens), sequence (P03372 whole entry, looked up): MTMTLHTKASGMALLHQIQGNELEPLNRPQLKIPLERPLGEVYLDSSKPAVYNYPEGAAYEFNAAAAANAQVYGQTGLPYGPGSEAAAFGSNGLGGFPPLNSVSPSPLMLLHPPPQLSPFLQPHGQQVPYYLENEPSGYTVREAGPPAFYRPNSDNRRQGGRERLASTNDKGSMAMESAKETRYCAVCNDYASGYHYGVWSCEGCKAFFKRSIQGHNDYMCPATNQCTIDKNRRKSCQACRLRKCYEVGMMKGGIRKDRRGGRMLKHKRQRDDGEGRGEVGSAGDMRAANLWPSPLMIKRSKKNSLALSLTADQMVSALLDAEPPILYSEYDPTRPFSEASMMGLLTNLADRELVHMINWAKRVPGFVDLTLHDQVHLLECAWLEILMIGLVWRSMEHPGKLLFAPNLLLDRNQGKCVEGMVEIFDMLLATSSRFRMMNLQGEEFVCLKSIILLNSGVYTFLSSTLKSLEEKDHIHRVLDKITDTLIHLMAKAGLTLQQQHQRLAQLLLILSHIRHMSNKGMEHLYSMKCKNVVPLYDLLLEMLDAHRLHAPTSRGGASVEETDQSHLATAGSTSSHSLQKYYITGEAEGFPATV
Aromatase (Homo sapiens), sequence (P11511 whole entry, looked up): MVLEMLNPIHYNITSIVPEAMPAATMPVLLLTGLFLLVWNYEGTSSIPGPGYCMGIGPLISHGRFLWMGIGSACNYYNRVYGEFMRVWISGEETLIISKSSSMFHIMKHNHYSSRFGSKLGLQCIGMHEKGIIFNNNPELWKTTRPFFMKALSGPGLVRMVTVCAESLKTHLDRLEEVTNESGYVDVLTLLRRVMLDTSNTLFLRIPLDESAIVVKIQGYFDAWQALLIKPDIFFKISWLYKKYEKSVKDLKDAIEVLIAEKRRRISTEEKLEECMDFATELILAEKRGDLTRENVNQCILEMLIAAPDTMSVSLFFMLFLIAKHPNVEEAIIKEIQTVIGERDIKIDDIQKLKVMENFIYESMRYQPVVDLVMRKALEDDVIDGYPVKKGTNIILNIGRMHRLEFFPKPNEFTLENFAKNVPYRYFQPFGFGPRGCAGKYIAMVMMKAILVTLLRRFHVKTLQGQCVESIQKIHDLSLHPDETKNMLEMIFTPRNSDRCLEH

`CN1CCN(C2=Nc3cc(Cl)ccc3Nc3ccccc32)CC1`: the Potency is 13.3 µM (active) in test [1] and 23.7 µM (active) in [2]. In [3], the outcome was inactive. Further, the Potency result (in test [4]; in test [5]; in test [6]; with Aromatase (Homo sapiens)) was “inactive” throughout.

Turning to `CNS(=O)(=O)Cc1ccc2[nH]cc(CCN(C)C)c2c1`, the Potency entry (in test [1]; in [2]; in test [7]; in [6]; in the test with Aromatase (Homo sapiens)) was “inactive” throughout. For the same compound, in [3], the result was inactive.

Turning to `CCCCCC(CO)CCC` (centres undefined), the Potency entry (in test [1]; in [2]; in test [7]; in the test with Aromatase (Homo sapiens)) was “inactive” throughout. Also, the call in test [3] was inactive.

For the compound `CCCCC(CC)(CO)CO`, the Potency entry (in test [1]; in [2]; in [7]; in test [6]; in the test with Aromatase (Homo sapiens)) was “inactive” each time. Moreover, the result in test [3] was inactive.

Consider `CCCCCOC(=O)COc1cc(N2C(=O)C3=C(CCCC3)C2=O)c(F)cc1Cl`, for which the Potency result in [1], in test [7], in test [8], in [4], in [9] and in test [5] was “inactive” in each case. The Potency result (in [6]; in the test with Aromatase (Homo sapiens)) was “inactive” throughout. Besides, the call in [3] was inactive.

`OCCC1CCCCN1` (centres undefined): the Potency entry in test [1], in test [2], in test [8], in [4], in [9] and in [5] was “inactive” each time. Also, the Potency result (in test [6]; with Aromatase (Homo sapiens)) was “inactive” in each case. Further, the compound was classed as inactive in test [3].

Consider `NC(=S)N/N=C/c1cccnc1`, for which the Potency entry (in test [1]; in test [2]; in [7]; in [6]; with Aromatase (Homo sapiens)) was “inactive” throughout. Moreover, the call in test [3] was inactive.

As for `Cn1c(NCCN(CCO)CCCc2ccc([N+](=O)[O-])cc2)cc(=O)n(C)c1=O`, the Potency entry (in [1]; in test [2]; in test [7]; in test [6]; in the test with Aromatase (Homo sapiens)) was “inactive” each time. In [3], the outcome was inactive.

Take `O=C(CCN1CCN2CCCC2C1)N1c2ccccc2Sc2ccc(Cl)cc21` (centres undefined): the results for the Potency in test [1] and in [2] were 21.1 µM (active) and 18.8 µM (active), respectively. Besides, the Potency result (in [8]; in [4]; in [9]; in test [5]; with Aromatase (Homo sapiens)) was “inactive” each time. For the same compound, the call in test [3] was inactive.

Regarding `CCCCc1cc2ccccc2c(OCCN(C)C)n1`, the values for the Potency in test [1] and in [2] were 8.04 µM (active) and 9.02 µM (active), respectively. Further, the Potency result (in test [7]; in the test with Aromatase (Homo sapiens)) was “inactive” throughout. For the same compound, in test [3], the compound was called inactive.

On to `Cc1ccc(O)c([C@H](CCN(C(C)C)C(C)C)c2ccccc2)c1`, for which the Potency is 11.9 µM (active) in test [1] and 26.6 µM (active) in [2]. Moreover, the Potency result (in [7]; in test [6]; with Aromatase (Homo sapiens)) was “inactive” each time. In addition, the call in test [3] was inactive.

Regarding `Cn1sccc1=O`, the Potency in [1] and in test [2] was 30.6 µM (active) in each case. Besides, the Potency entry (in test [8]; in test [4]; in test [5]; in test [6]; with Aromatase (Homo sapiens)) was “inactive” in each case. Further, in test [3], the result was inactive.

`O=C(c1ccccc1)c1ccc2n1CCC2C(=O)O` (centres undefined): the Potency result (in test [1]; in test [2]; in test [7]; in test [6]; with Aromatase (Homo sapiens)) was “inactive” in each case. For the same compound, in test [3], the result was inactive.

Turning to `CC(O)C1CCCCC1` (centres undefined), the Potency entry (in test [1]; in test [2]; in [7]; in test [6]; with Aromatase (Homo sapiens)) was “inactive” each time.

On to `CCCCCC/C=C/C=O`, for which the Potency result (in [1]; in test [2]; in test [7]; in test [6]; in the test with Aromatase (Homo sapiens)) was “inactive” each time. The compound was classed as inactive in test [3].

With `C[Si](C)O[Si](C)(C)O[Si](C)(C)O[Si](C)C`, the Potency entry in test [1], in test [2], in test [8], in [4], in test [9] and in [5] was “inactive” in each case. Moreover, the Potency result (in test [6]; with Aromatase (Homo sapiens)) was “inactive” each time. In addition, the result in test [3] was inactive.

`COC(=O)CSc1cc(N=c2sc(=O)n3n2CCCC3)c(F)cc1Cl`: the Potency result (in test [1]; in test [2]; in [7]; in [6]; in the test with Aromatase (Homo sapiens)) was “inactive” in each case. The call in test [3] was inactive.

Consider `Cc1ccccn1`, for which the Potency entry (in test [1]; in test [2]; in [7]; in [6]; with Aromatase (Homo sapiens)) was “inactive” each time. The compound was classed as inactive in test [3].

With `CCOC(=O)[C@H](CCc1ccccc1)N[C@H]1CCc2ccccc2N(CC(=O)O)C1=O`, the Potency in test [1] is 5.31 µM (active); in test [2], 8.41 µM (active); with Aromatase (Homo sapiens) it was 15 µM (active). Further, the call in test [3] was inactive. Besides, the Potency entry in test [6] was “inactive”.

As to `CN1CCC(=C2c3ccccc3C=Cc3ccccc32)CC1`, the Potency in test [1] is 15 µM (active); in test [2] it was 16.8 µM (active). The Potency entry (in test [7]; in test [4]; in test [9]; in test [6]; with Aromatase (Homo sapiens)) was “inactive” each time.

On to `N[C@H]1C(O)O[C@H](CO)[C@H](O)[C@@H]1O` (some centres undefined), for which the Potency result in test [1], in test [7], in [8], in test [4], in [9] and in test [5] was “inactive” throughout. The Potency entry (in test [6]; with Aromatase (Homo sapiens)) was “inactive” each time. In addition, the outcome in test [3] was inactive.

As for `CCCCCCCCCCCCCCCCCBr`, the Potency entry (in test [1]; in test [2]; in test [7]; in [6]; with Aromatase (Homo sapiens)) was “inactive” throughout. In test [3], the call was inactive.

With `CCCCOC(=O)c1ccccc1C(=O)OCC(CC)CCCC` (centres undefined), the Potency result in test [1], in [2], in test [7], in test [4], in [9] and in [5] was “inactive” throughout. Besides, the Potency entry (in test [6]; with Aromatase (Homo sapiens)) was “inactive” throughout.

Take `CN(C(=O)CCCOc1ccc2[nH]c(=O)ccc2c1)C1CCCCC1`: the Potency result (in test [1]; in [2]; in test [7]; in test [6]; with Aromatase (Homo sapiens)) was “inactive” throughout. Further, in [3], the result was inactive.

Turning to `O=C=NC1CCC(CC2CCC(N=C=O)CC2)CC1` (centres undefined), the Potency entry (in test [1]; in [2]; in test [7]; with Aromatase (Homo sapiens)) was “inactive” throughout. Besides, in [3], the compound was called inactive.

As to `CCOc1nc2cccc(C(=O)O)c2n1Cc1ccc(-c2ccccc2-c2nn[nH]n2)cc1`, the Potency is 29.8 µM (active) in test [1]; 29.8 µM (active) in test [2]; 0.425 µM [inconclusive] (active) in test [8]; 0.0376 µM (active) in test [9]; 2.66 µM (active) in test [5]. For the same compound, the call in [3] was inactive. The Potency entry (in test [4]; in [6]; in the test with Aromatase (Homo sapiens)) was “inactive” in each case.

In the case of `CCN(CCO)CCCC(C)Nc1ccnc2cc(Cl)ccc12` (centres undefined), the Potency result (in test [1]; in [2]; in [7]; in test [6]; with Aromatase (Homo sapiens)) was “inactive” in each case. The compound was called inactive in test [3].

Turning to `CC[C@]12CCCN3CCc4c(n(c5ccccc45)C(=O)C1)[C@@H]32`, the Potency was 8.04 µM (active) in test [1], 7.17 µM (active) in test [2] and 11.4 µM (active) with Aromatase (Homo sapiens). In addition, the Potency result in [7] and in [6] was “inactive” throughout. Further, in test [3], the call was inactive.

For the compound `CC(C(=O)O)c1ccc(C(=O)c2ccccc2)s1` (centres undefined), the Potency result (in test [1]; in test [2]; in test [8]; in test [4]; in [6]; in the test with Aromatase (Homo sapiens)) was “inactive” each time. The call in [3] was inactive.

For `N#Cc1c(F)cccc1F`, the Potency result (in test [1]; in [2]; in test [7]; in test [6]; with Aromatase (Homo sapiens)) was “inactive” throughout. Besides, the call in test [3] was inactive.

With `COc1ccccc1OC(=O)Oc1ccccc1OC`, the Potency entry (in [1]; in [2]; in [7]; in test [6]; in the test with Aromatase (Homo sapiens)) was “inactive” throughout. Also, the result in [3] was inactive.

Regarding `Nc1nc(N)c(-c2ccccc2)s1`, the Potency result (in test [1]; in test [2]; in test [7]; in test [6]; in the test with Aromatase (Homo sapiens)) was “inactive” throughout. In test [3], the result was inactive.

For `CCCCCCCCCCCCCCCC(=O)OC/C=C(C)/C=C/C=C(C)/C=C/C1=C(C)CCCC1(C)C`, the Potency entry (in test [1]; in [2]; in [7]; in test [6]; with Aromatase (Homo sapiens)) was “inactive” in each case. Further, in test [3], the compound was called inactive.

As to `CCC(=O)OC(C)(C)C1CC=C(C)CC1` (centres undefined), the Potency result in test [1], in [2], in test [7], in test [4], in test [5] and in [6] was “inactive” throughout. The Potency result with Aromatase (Homo sapiens) was “inactive”.
